HEK293 tox – cytotoxic compounds in HEK 293 cells; Potency, µM (doses to about 115 µM), for inactives: top-dose activity change, negative = cytotoxicity, most hits filed as inhibitors; HEK 293 viability, ATP luminescence (CellTiter-Glo), 48-72 h; 94,000 tested, 6.6% active; note: nearly all actives have a fitted effect of over 60% in size
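HEK 293 cells at 250 cells/well were exposed to compounds by pintool transfer for 48 or 72 hr at 37 degree Celsius, 5% CO2. Viability was read as ATP-coupled luminescence with CellTiter-Glo after 10 min at room temperature.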
FLuc inh – Photinus pyralis luciferase inhibition; P08659; purified P. pyralis luciferase, luminescence, biochemical; Potency, µM (doses to about 115 µM), usual class: inhibitors; 76,000 tested, 2.5% active; note: nearly all actives have a fitted effect of over 65% in size
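FLuc 10nM, D-luciferin 10uM, ATP 10uM, Mg acetate 10mM, Tris acetate pH 7.5, Tween/BSA; cpd qHTS; enzyme added last; CCD luminescence.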
hNpr1 antagonist – human Npr1 receptor antagonism; P16066; HEK293 hNpr1 GloSensor cGMP, ANP-stimulated luminescence; Potency, µM (titrated, usually from 46.3 µM), for inactives: top-dose activity change, negative = inhibition, most hits filed as inhibitors; 76,000 tested, 1.6% active; calls by dose curve; note: nearly all actives have a fitted effect of over 60% in size
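Compound pre-incubated 30 min at room temperature on GloSensor-loaded HEK293 cells stably carrying hNpr1 and the pGS-40F cGMP biosensor. Stimulation uses hNppA at 0.1 nM final; luminescence is taken at baseline and 20 min post-agonist.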
3T3 cytotox – kills NIH 3T3 cells. NIH 3T3 viability, CellTiter-Glo ATP luminescence, 48-72 h. Potency, µM (series often up to 96.7 µM), for inactives: at the highest dose activity change, negative = cytotoxicity, usual class: inhibitors. 94,000 tested, 4.3% active; note: nearly all actives have a fitted effect of over 55% in size
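ATP-dependent luminescence (CellTiter-Glo) served as the viability signal for NIH 3T3 cells treated with compound for 48 or 72 hr at 37 °C.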
The depositor's hits bear a star; i = inactive; ? = inconclusive; . = no result given; [ ] = dose if it differs, or a comment. In the library only some 11% were active in any assay of this set; here they are far more common. Unless noted, calls come from the whole dose curve; as a rule, active = well fitted curve in the direction sought with a large enough effect; inconclusive = small, poorly fitted or top-dose-only effect, or another doubt; inactive = no such curve, though single readings can be large; an effect the other way counts as inactive or inconclusive. % is set by controls: 0 for no effect and ±100 for the full control effect; potency is the fitted concentration of half-maximal effect.

SMILES	HEK293 tox	FLuc inh	hNpr1 antagonist	3T3 cytotox
Cn1ncc2c(C(=O)Nc3cccc(Cl)c3)cc(-c3ccc(Cl)cc3Cl)nc21	22µM*	.	.	32µM*
Oc1ccc(-c2nc(C3CC3)nc3c2CN(Cc2ccc(C(F)(F)F)cc2)CC3)cc1	89µM*	i	-2%	?
COc1cc(-c2cnc3n[nH]c(-c4ccc(F)cc4C)c3n2)ccn1	79µM*	i	-5%[70.6 µM]	?
O=C(NCc1ccccc1)C1=NO[C@@H]2CN(Cc3cccc(F)c3)C[C@H]12	45µM*	i	0%[70.6 µM]	?
CN(C)CC(=O)NC1CCN(c2ccc3nnc(C4CC4)n3n2)CC1	-7%	.	.	-20%
O=C1c2cnc(-c3ccccc3C(F)(F)F)nc2OCCN1Cc1ccccc1	?	i	-1%[70.6 µM]	-29%[138 µM]
O=C(COc1ccc(Cl)cc1)N1CCC[C@H]1c1nc(-c2ccc(F)cc2)no1	?	i	-19%	?
COc1ccc(OCC(O)CN2CCC(=O)N(C3CCCC3)Cc3ccccc32)cc1 (stereo unspecified)	40µM*	.	.	?
COCCN(Cc1ccsc1)Cc1cn[nH]c1-c1ccc(F)cc1	89µM*	i	5%	-28%
O=C(Nc1cccc(F)c1)c1cc2n(n1)CC(c1ccc(Br)cc1)OC2 (stereo unspecified)	?	?	-26%	?
CCCNC(=O)c1coc(COc2ccc3c(c2)C(c2ccc(F)cc2)N(C(=O)C(C)C)CC3)n1 (stereo unspecified)	?	i	-12%	22µM*
CC(=O)N1CCN(C(=O)c2nc3sccn3c2-c2cccc(C(F)(F)F)c2)CC1	-1%	.	.	-19%
O=C(C1CCCN1Cc1ccc(-c2cncnc2)cc1)N1CCC(c2ccccc2)CC1 (stereo unspecified)	?	.	.	-22%
CC(C)n1cnnc1CC1CCCN(S(=O)(=O)c2ccccc2)C1 (stereo unspecified)	i	.	.	2%
CC1=C[C@@H](CNC(=O)C2CCC2)[C@H](C(C)C)C[C@H]1Cc1nc2ccc(F)cc2[nH]1	28µM*	i	?	40µM*
O=C1NC(=NC2CCCCC2)C2(CCN(Cc3ccc(F)cc3)C2)N1c1cccnc1 (stereo unspecified)	i	.	.	40µM*
COc1ccc(CN2Cc3cc(NC(=O)c4ccccc4)ccc3OC(C)C2=O)cc1 (stereo unspecified)	?	i	-15%	-28%
COCCCn1c(=O)c(C(=O)NCC2CC2)nc2cccnc21	-2%[172 µM]	.	.	-10%[138 µM]
O=C(Nc1ccc([C@@H](O)[C@H]2COCC(=O)N2CCCc2ccccc2)cc1)c1ccco1	-12%[172 µM]	?	6%[70.6 µM]	-9%[138 µM]
Cc1nn(-c2ccccc2)c2c1C(C(C)C)N(C1CCN(C(=O)c3ccc(F)cc3)C1)C2=O (stereo unspecified)	45µM*	.	.	?
COCCCNC(=O)C(NC(=O)c1ccccc1)C1CCN(C(=O)c2ccc(Cl)cc2)CC1 (stereo unspecified)	3%	i	0%	-1%
O=C1NCCCCCCN(S(=O)(=O)c2cccc3cccnc23)[C@H]2CCC[C@@H]12	?	i	6%	-10%
Cc1cccc(C(=O)N2CCC(Cc3nc(C(C)C)no3)CC2)c1	?	i	-23%	?
COc1ccc(CNC(=O)C2(c3ccc(OC)cc3)CCOCC2)cc1	-14%	.	.	-33%
Oc1ccc(-c2nc(C3CC3)nc3c2CCN(Cc2ccc(F)cc2)CC3)cc1	?	i	-2%	?
SMILES	HEK293 tox	FLuc inh	hNpr1 antagonist	3T3 cytotox
O=C(NCC1CCCN(C(=O)c2ccsc2)C1)c1ccc(-c2ccccc2)cc1 (stereo unspecified)	45µM*	?	?	?
Cc1cccc(-c2cccc(CN3CCC(NC(=O)c4ccc(Cl)nc4)CC3)c2)c1	14µM*	.	.	18µM*
O=C(c1ccccc1Cl)N1CCCC(C(=O)N2CCC(N3CCOC3=O)CC2)C1 (stereo unspecified)	0%	.	.	-18%
CC1(c2ccccc2)N(Cc2ncccn2)C(=O)OC12CCN(C(=O)Cc1ccc(Cl)cc1)CC2 (stereo unspecified)	-12%	i	7%	?
CC1(c2cccnc2)N(Cc2ccccc2)C(=O)OC12CCN(C(=O)c1cnccn1)CC2 (stereo unspecified)	-15%	i	-9%	28µM*
COc1ccc(Nc2ccnc(N3CCC(C(=O)NC4CCCC4)CC3)n2)cc1	?	.	.	35µM*
Cc1cc(C)cc(C(=O)NC2CCN(c3cc(-c4ccc(F)cc4)[nH]n3)C2)c1 (stereo unspecified)	?	i	-11%	45µM*
COCC(=O)N1Cc2ccccc2OC2(CCN(C(C)C)CC2)C1	-20%	.	.	-25%
CCOc1ccc(NC(=O)Cn2c(N3CCC(C)CC3)nc(C)cc2=O)cc1	?	i	?	?
Cc1noc(-c2ccco2)c1C(=O)NCCC(c1ccccc1)c1ccccc1	40µM*	i	-14%	?
O=C(NCc1cccc(F)c1)c1nc2c(o1)CCN(CCCc1ccccc1)CC2	?	i	-2%[70.6 µM]	89µM*
O=C(c1ccc2nnc(-c3cc[nH]c3)n2c1)N1CCOCC1	2%[172 µM]	.	.	-13%[138 µM]
O=C(NCCc1ccccc1)c1nc2cccnc2n(CCc2ccccc2)c1=O	?	.	.	-1%
COc1cccc([S+](=O)([O-])N2CCC3(CC2)CC(=O)Nc2ccccc2O3)c1	50µM*	i	-3%	-16%
COc1ccc(C2=NOC3(CCN([S+](=O)([O-])c4ccccc4)C3)C2)cc1 (stereo unspecified)	45µM*	?	-15%	?
COc1ccc(OCC(O)CN2CCC(=O)N(C/C=C/c3ccccc3)CCc3ccccc32)cc1 (stereo unspecified)	28µM*	.	.	?
CC(=O)Nc1cccc(-c2cc3c(ccn3CC3CCN(C)CC3)c(N3CCOCC3)n2)c1	-28%	i	2%	?
COc1cc(NC(=O)Cn2c(-c3cnccn3)nc(C)c(C)c2=O)cc(OC)c1OC	-33%	i	-19%	-13%
Cc1nn(C)c2nc(-c3ccccn3)nc(N3CCC4(CC3)COC(=O)O4)c12	-10%	i	-1%	-4%
CCOc1ccc(C(=O)NC2CCN(c3cc(-c4ccccc4)[nH]n3)CC2)cc1OCC	?	i	-5%	-16%
OCC1CN(c2ncccn2)CC12CCN(Cc1cc(Cl)ccc1F)CC2 (stereo unspecified)	?	i	3%	-4%
CC(C)NCC1(COc2ccc(C(F)(F)F)cn2)C[C@@H](O)[C@@H](O)C1 (stereo partly specified)	i	i	4%[70.6 µM]	i
Cc1ccccc1NCc1nc2c(n1Cc1ccccc1)C(=O)N(CCOc1ccccc1)CCN2	?	i	-19%	32µM*

Assay outcomes as filed in PubChem BioAssay.
